Measurements taken from PubChem BioAssay (NCI).
This is part of a sample that, as a whole, favours compounds with a hit. Of some 83,000 tested, about 20% had one in any assay.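 Values shown are percent growth following 48 h exposure of cells in 96-well plates to a single concentration of compound; below 10 was considered active.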 Calls of active or inactive are those of the source.

System: SF-539 CNS
Assay: NCI-60 one-dose screen, 48 h (100 = growth as untreated, 0 = no growth, -100 = all killed)
Conditions: 10 µM unless noted

Row | SMILES | growth
1 | Cc1ccc(Cl)cc1Nc1nc(C(F)(F)F)ccc1C(=O)N/N=C/c1cccnc1 | 27.1% (inactive)
2 | Fc1ccc(-c2nn(-c3ccccc3)cc2-c2nc3ccccc3o2)cc1 | 91.7% (inactive)
3 | CCOC(=O)C(=Cc1cccc(Br)c1)C(=O)OCC | 4.36% (active)
4 | COc1cccc(NC(=O)Cn2cc(CN3CCN(c4ccnc5cc(Cl)ccc45)CC3)nn2)c1 | 87.7% (inactive)
5 | CCOC(=O)c1cc2c(=O)oc3ccccc3c2oc1=O | 100% (inactive)
6 | O=C(Nc1cc(Cl)ccc1O)c1ccc(Nc2ccnc(C(F)(F)F)c2)cc1 | 80.4% (inactive)
7 | C=C(C)[C@@H]1CC[C@]2(C(=O)O)CC[C@]3(C)[C@H](CC[C@@H]4[C@@]5(C)C[C@@H](Cc6cn(CCO[C@@H]7O[C@H](COC(C)=O)[C@H](OC(C)=O)[C@H](OC(C)=O)[C@H]7OC(C)=O)nn6)[C@H](O)C(C)(C)[C@@H]5CC[C@]43C)[C@@H]12 | 79.3% (inactive)
8 | CC(C)CCC[C@@H](C)[C@H]1CC[C@H]2[C@@H]3CC=C4C[C@@H](C(C(=O)O)C(=O)O)CC[C@]4(C)[C@H]3CC[C@]12C | -27.3% (active)
9 | O=S(=O)(Nc1ccc(Cl)cc1)c1ccc(-c2cnc(C3CC3)o2)cc1 | -14.6% (active)
10 | C#CCOc1ccc2ncnc(Nc3ccc(NC(=O)CCl)cc3)c2c1 | -81.8% (active)
11 | CCOC(=O)C1=C(NC)OCC1=O | 104% (inactive)
12 | COC(=O)c1c2c(c(C)[n+]([O-])c1C)C(=O)C=C(NCc1ccc(Br)cc1)C2=O | -86.8% (active)
13 | CCN(CC)CCOc1ccc(-c2c(-c3ccccc3)c(=O)oc3ccccc23)cc1 | 92.6% (inactive)
14 | Nc1nc(=S)c2ncn(C3OC(COP(=O)(O)O)C(O)C3O)c2[nH]1 (stereo not given) | 26.2% (inactive)
15 | COc1ccc(/C=N/NC(=O)CCN2c3ccccc3Sc3ccccc32)cc1 | 85.2% (inactive)
16 | c1cnc2[nH]cc(-c3csc(-c4cn(CCCN5CCOCC5)c5ccccc45)n3)c2c1 | 52.9% (inactive)
17 | S=C1CCSC(=S)N1CCCN1C(=S)CCSC1=S | 71.6% (inactive)
18 | COc1ccc(C(=O)Nc2ncc(Cc3ccc(F)cc3)s2)cc1 | -9.59% (active)
19 | C=C1C(=O)O[C@H]2[C@H]1CC/C(COC(=O)NCc1cc[nH]c1)=C\CC[C@@]1(C)O[C@@H]21 | 50.8% (inactive)
20 | CN(C)CCCC1(c2ccc(F)cc2)OCc2cc(-c3cccc4[nH]ccc34)ccc21 (stereo not given) | 14% (inactive)

Row | SMILES | growth
21 | COC(C(=O)[C@@H](O)[C@@H](C)O)[C@@H]1Cc2cc3cc(O[C@H]4C[C@@H](O[C@H]5C[C@@H](O)[C@H](O)C(C)O5)[C@H](O)C(C)O4)c(C)c(O)c3c(O)c2C(=O)[C@H]1O[C@H]1C[C@@H](O[C@H]2C[C@@H](O[C@H]3C[C@@H](O)[C@H](OC)C(C)O3)[C@@H](O)C(C)O2)[C@H](O)C(C)O1 (stereo not given in full) | -23.6% (active)
22 | CCNc1cc(-c2cccc(OC(F)(F)F)c2)nc2ccc(N3CCCC3)cc12 | 48.9% (inactive)
23 | CCNc1nc(-c2ccc(Cl)c(OC)c2)c(-c2ccnc(NCCCNS(=O)(=O)c3ccc(Cl)cc3)n2)s1 | 86.6% (inactive)
24 | Cc1nc2c(=O)[nH]c(SCC(=O)Nc3cccc(F)c3)nc2[nH]c1=O | 101% (inactive)
25 | Cc1ccc(-c2nc3nc(-c4ccc(F)cc4)nc(N4CCNCC4)c3o2)cc1 | -72.3% (active)
26 | O=C(/C=C(/C=C/c1cccc2[nH]ccc12)OB(F)F)/C=C/c1cccc2[nH]ccc12 | -25.8% (active)
27 | Oc1c(Cl)cc(Cl)c2ccc(Cn3cc(-c4cc(C(F)(F)F)cc(C(F)(F)F)c4)nn3)nc12 | 43.3% (inactive)
28 | CC[C@@H](C(=O)[C@@H](C)[C@@H](O)[C@H](C)[C@@H]1O[C@@H]([C@@H](CC)C(=O)NCCc2ccc(F)cc2)CC[C@@H]1C)C1O[C@]2(C=CC(=O)[C@]3(CC[C@@](C)([C@H]4CC[C@](O)(CC)[C@H](C)O4)O3)O2)[C@H](C)C[C@@H]1C (stereo not given in full) | 47.7% (inactive)
29 | c1cc2[nH]ncc2cc1-c1nc2ccc3[nH]ncc3c2c2c1CCCC2 | -7.82% (active)
30 | C#CCOc1cccc(Nc2ncnc3c(NC(=O)C=C)cccc23)c1 | 5.67% (active)
31 | N#Cc1cnc(NCCc2ccncc2)nc1-n1cnc2ccccc21 | 61.3% (inactive)
32 | CCOC(=O)c1c(NC(=O)c2ccc(C(C)C)cc2)sc2c(CN(C)C)c(O)ccc12 | 75% (inactive)
33 | COc1ccc(N2CCC(=O)NC2=S)cc1 | 99.4% (inactive)
34 | Oc1c(Cl)cc(Cl)c2ccc(Cn3cc(-c4cc(F)cc(F)c4)nn3)nc12 | 65.8% (inactive)
35 | CO/N=C(/C)c1ccc(NC(=O)CSc2nnc(-c3ccncc3)n2-c2ccccc2)cc1 | -31.2% (active)
36 | O=C1c2cccnc2C(=O)c2c1c(C(=O)NCCn1ccnc1)c1ccccn21 | 9.99% (active)
37 | O=C1NC(=O)c2c1c1c3ccccc3ccc1c1[nH]c3ccc(Br)cc3c21 | 23.1% (inactive)
38 | Cc1ccc(-c2nc3nc(-c4ccccc4)nc(N4CCNCC4)c3o2)cc1 | -93.4% (active)
39 | CC(C)(C)n1cc(-c2ccnc(NCCNS(=O)(=O)c3cccc(F)c3)c2)c(-c2ccccc2)n1 | 88.1% (inactive)
40 | Cc1c(-n2nnc(-c3nc4ccccc4s3)c2N)c(=O)n(-c2ccccc2)n1C | 92.2% (inactive)
